About 7,900 targets were measured; listed, in parts, are those with a hit and a random draw of the rest. About 0.6% of all pairs of compound and target were hits.
Tests used:
Test in all cases: log2 fold change, soluble protein after heating vs DMSO (PISA); higher = thermal stabilisation; K562 cells, 10 uM, 30 min; active = over 0.2 and 3.5 SD of the protein, either way, in both replicates (recomputed)
[1] = compound: CC1=C(C=C(C=C1)NC(=O)C2=CC(=CC=C2)C(C)(C)C#N)NC3=CC4=C(C=C3)N=CN(C4=O)C
Method in brief: (§1)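 Soluble protein was quantified by TMTpro 16plex LC-MS/MS after channel sums were equalised. It was obtained as the supernatant after 21,000xg for 90 min from pooled aliquots of K562 cells (2×10^6 cells/mL, 10 μM compound, 30 min) heated for 3 min across 48°C-58°C and extracted in PBS with 0.5% NP-40 at 4°C. Thermal stability values are relative to control samples and come from duplicates. They are given as log2 fold changes.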

[2] = compound: CC1=C(C=C(C=C1)NC(=O)C2=CC(=CC=C2)N(C)C)NC(=O)C3=CC=C(C=C3)O
Method in brief: as §1

[3] = compound: CC1=CC=C(C=C1)SC2=C3C=C(SC3=CN=C2)C(=O)N
Method in brief: as §1

[4] = compound: CC1=NC(=CC=C1)C2=C(N=C(N2)C(C)(C)C)C3=CC4=NC=CN=C4C=C3
Method in brief: as §1

Nexturastat A = compound: CCCCN(Cc1ccc(C(=O)NO)cc1)C(=O)Nc1ccccc1 [Nexturastat A]
Method in brief: as §1

vemurafenib = compound: CCCS(=O)(=O)Nc1ccc(F)c(C(=O)c2c[nH]c3ncc(-c4ccc(Cl)cc4)cc23)c1F [vemurafenib]
Method in brief: as §1

[5] = compound: CCCS(=O)(=O)Nc1ccc(F)c(C(=O)c2c[nH]c3ncc(Cl)cc23)c1F
Method in brief: as §1

[6] = compound: CCCc1cc(C)[nH]c(=O)c1CNC(=O)c1cc(-c2ccnc(N3CCN(C)CC3)c2)cc2c1cnn2C(C)C
Method in brief: as §1

givinostat = compound: CCN(CC)Cc1ccc2cc(COC(=O)Nc3ccc(C(=O)NO)cc3)ccc2c1 [givinostat]
Method in brief: as §1

barasertib = compound: CCN(CCCOc1ccc2c(Nc3cc(CC(=O)Nc4cccc(F)c4)[nH]n3)ncnc2c1)CCOP(=O)(O)O [barasertib]
Method in brief: as §1

Measured: log2 fold change

LMNB2 (UniProt Q03252)
inactive: [1] -0.022 | [2] 0.015 | [3] -0.025 | [4] 0.063 | Nexturastat A -0.04 | vemurafenib 0.019 | [5] 0.045 | [6] -0.014 | givinostat 0.047 | barasertib 0.039

MEAK7 (UniProt Q6P9B6)
inactive: [1] 0.081 | [2] 0.053 | [3] -0.005 | [4] 0.015 | Nexturastat A -0.006 | vemurafenib 0.012 | [5] 0.067 | [6] -0.055 | givinostat 0.085 | barasertib 0.025

MICU1 isoform 3 (UniProt Q9BPX6)
Chain of UniProt Q9BPX6 (Q9BPX6 whole entry, looked up): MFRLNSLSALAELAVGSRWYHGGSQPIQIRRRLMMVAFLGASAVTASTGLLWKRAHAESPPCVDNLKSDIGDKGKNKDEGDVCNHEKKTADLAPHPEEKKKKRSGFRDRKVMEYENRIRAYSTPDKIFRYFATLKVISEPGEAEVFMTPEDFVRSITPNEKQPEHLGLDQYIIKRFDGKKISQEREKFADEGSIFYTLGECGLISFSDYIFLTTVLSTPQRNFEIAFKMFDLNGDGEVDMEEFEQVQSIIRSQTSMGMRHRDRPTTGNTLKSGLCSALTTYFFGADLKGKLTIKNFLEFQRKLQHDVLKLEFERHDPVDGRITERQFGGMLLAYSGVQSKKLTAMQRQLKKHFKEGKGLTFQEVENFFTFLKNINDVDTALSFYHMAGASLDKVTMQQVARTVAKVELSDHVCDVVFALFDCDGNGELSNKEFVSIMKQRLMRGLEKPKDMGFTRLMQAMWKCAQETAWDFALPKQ
inactive: [1] -0.002 | [2] 0.052 | [3] -0.003 | [4] -0.028 | Nexturastat A 0.117 | vemurafenib -0.049 | [5] 0.042 | [6] -0.001 | givinostat 0 | barasertib 0.012

LSR (UniProt Q86X29)
Chain of UniProt Q86X29 (Q86X29 whole entry, looked up): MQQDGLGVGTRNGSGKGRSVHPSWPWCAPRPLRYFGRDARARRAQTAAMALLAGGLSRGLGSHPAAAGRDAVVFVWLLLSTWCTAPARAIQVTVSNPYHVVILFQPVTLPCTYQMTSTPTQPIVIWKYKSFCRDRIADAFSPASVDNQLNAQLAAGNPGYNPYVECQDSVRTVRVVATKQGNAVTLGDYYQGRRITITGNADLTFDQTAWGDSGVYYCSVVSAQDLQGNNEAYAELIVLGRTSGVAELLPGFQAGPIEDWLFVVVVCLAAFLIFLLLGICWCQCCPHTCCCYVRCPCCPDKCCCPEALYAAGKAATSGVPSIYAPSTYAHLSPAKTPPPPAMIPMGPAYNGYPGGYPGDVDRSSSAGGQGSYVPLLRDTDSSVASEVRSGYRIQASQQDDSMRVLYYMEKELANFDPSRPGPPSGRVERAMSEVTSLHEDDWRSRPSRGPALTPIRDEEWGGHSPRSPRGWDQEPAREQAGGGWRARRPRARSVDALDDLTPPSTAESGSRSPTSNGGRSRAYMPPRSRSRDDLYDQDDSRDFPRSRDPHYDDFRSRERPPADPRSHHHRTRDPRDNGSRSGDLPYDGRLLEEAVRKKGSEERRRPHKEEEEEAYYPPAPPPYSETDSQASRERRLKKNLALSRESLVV
inactive: [1] -0.051 | [2] 0.016 | [3] -0.05 | [4] -0.05 | Nexturastat A -0.074 | vemurafenib -0.028 | [5] -0.061 | [6] -0.019 | givinostat -0.046 | barasertib -0.016

MARK3 (UniProt P27448)
inactive: [1] -0.017 | [2] 0.02 | [3] 0.067 | [4] -0.029 | Nexturastat A 0.074 | vemurafenib 0 | [5] 0.004 | [6] 0.077 | givinostat 0.038 | barasertib 0.023

IGFBP4 (UniProt P22692)
inactive: [1] 0.044 | [2] 0.207 | [3] 0.026 | [4] 0.003 | Nexturastat A 0.019 | vemurafenib 0.084 | [5] -0.08 | [6] -0.193 | givinostat -0.007 | barasertib 0.013

LTV1 (UniProt Q96GA3)
Chain of UniProt Q96GA3 (Q96GA3 whole entry, looked up): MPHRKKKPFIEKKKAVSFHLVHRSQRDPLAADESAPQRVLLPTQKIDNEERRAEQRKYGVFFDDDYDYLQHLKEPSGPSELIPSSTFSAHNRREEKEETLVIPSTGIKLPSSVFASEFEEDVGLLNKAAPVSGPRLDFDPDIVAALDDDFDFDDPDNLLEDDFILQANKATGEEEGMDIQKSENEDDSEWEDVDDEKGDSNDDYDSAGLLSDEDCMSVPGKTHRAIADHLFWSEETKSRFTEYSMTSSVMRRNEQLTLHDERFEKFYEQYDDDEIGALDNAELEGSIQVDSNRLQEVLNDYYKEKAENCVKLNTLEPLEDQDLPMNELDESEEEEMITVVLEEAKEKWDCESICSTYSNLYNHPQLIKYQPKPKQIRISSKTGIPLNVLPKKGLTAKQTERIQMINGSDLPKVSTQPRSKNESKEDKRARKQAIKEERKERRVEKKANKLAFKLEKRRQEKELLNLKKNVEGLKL
inactive: [1] 0.044 | [2] -0.04 | [3] -0.04 | [4] -0.035 | Nexturastat A 0.248 | vemurafenib -0.075 | [5] -0.008 | [6] -0.011 | givinostat -0.025 | barasertib -0.075

MAPKAPK3 (UniProt Q16644)
inactive: [1] 0.24 | [2] 0.097 | [3] -0.025 | [4] 0.069 | Nexturastat A -0.134 | vemurafenib 0.033 | [5] 0.063 | [6] -0.012 | givinostat 0.015 | barasertib 0.039

LARP7 isoform 3 (UniProt Q4G0J3)
Chain of UniProt Q4G0J3 (Q4G0J3 whole entry, looked up): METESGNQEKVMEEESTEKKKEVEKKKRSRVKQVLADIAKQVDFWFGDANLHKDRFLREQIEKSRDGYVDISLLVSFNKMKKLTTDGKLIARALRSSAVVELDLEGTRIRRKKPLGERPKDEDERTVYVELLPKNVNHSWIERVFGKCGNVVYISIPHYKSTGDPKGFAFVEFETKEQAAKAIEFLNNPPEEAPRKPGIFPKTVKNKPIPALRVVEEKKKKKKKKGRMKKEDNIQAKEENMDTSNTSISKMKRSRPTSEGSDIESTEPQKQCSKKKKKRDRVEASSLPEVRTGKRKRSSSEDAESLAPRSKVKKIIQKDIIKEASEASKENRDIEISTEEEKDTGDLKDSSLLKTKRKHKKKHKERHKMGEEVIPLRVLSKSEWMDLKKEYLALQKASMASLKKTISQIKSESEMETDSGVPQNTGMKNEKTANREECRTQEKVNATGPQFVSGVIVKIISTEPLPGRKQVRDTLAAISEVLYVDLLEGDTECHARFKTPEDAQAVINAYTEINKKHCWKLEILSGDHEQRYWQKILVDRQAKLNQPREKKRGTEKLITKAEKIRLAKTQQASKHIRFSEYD
inactive: [1] -0.011 | [2] 0.054 | [3] -0.03 | [4] -0.053 | Nexturastat A 0.016 | vemurafenib 0.027 | [5] 0.045 | [6] 0.004 | givinostat -0.03 | barasertib 0

ILRUN (UniProt Q9H6K1)
inactive: [1] 0.06 | [2] -0.02 | [3] 0.088 | [4] 0.005 | Nexturastat A 0.072 | vemurafenib 0.059 | [5] 0.135 | [6] -0.026 | givinostat -0.051 | barasertib -0.044

MAP3K7 (UniProt O43318)
inactive: [1] -0.008 | [2] -0.039 | [3] 0.041 | [4] 0.019 | Nexturastat A 0.027 | vemurafenib 0.042 | [5] 0.074 | [6] 0.008 | givinostat 0.093 | barasertib 0.079

MIEF1 (UniProt Q9NQG6)
Chain of UniProt Q9NQG6 (Q9NQG6 whole entry, looked up): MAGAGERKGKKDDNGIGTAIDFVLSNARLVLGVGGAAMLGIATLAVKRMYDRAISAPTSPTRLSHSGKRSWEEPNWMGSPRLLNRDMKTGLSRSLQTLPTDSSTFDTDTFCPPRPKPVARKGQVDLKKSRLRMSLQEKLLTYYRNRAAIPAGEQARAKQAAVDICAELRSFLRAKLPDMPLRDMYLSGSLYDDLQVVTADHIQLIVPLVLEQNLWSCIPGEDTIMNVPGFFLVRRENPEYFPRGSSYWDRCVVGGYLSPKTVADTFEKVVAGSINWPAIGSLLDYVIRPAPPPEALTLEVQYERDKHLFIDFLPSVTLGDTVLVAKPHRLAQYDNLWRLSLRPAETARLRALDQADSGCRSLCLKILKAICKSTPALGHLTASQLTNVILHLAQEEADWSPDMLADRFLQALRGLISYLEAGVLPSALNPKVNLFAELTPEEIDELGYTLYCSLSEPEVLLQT
inactive: [1] 0.054 | [2] 0.009 | [3] 0.023 | [4] 0.13 | Nexturastat A -0.067 | vemurafenib -0.02 | [5] 0.019 | [6] 0.008 | givinostat -0.044 | barasertib 0.015

KPNA1 (UniProt P52294)
Chain of UniProt P52294 (P52294 whole entry, looked up): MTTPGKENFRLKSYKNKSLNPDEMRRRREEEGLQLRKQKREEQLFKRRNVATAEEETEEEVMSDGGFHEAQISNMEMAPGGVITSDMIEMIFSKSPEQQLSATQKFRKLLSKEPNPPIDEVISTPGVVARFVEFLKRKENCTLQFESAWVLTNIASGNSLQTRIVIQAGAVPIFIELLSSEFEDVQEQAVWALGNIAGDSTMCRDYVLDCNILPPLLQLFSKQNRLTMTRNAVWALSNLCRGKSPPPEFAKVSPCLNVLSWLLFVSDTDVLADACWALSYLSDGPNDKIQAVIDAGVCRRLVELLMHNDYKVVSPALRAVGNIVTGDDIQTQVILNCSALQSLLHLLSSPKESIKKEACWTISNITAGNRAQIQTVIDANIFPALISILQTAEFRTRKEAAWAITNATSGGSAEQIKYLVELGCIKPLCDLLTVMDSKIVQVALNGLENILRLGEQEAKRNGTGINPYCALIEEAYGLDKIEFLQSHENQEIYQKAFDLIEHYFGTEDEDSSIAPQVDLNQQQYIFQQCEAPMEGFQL
inactive: [1] -0.034 | [2] -0.056 | [3] -0.021 | [4] -0.041 | Nexturastat A 0.084 | vemurafenib 0.035 | [5] 0.026 | [6] 0.034 | givinostat 0.086 | barasertib 0.012

JMJD6 isoform 3 (UniProt Q6NYC1)
inactive: [1] 0.055 | [2] -0.085 | [3] 0.092 | [4] 0.024 | Nexturastat A -0.147 | vemurafenib 0.002 | [5] 0.049 | [6] 0.071 | givinostat -0.095 | barasertib -0.007

MIEN1 (UniProt Q9BRT3)
inactive: [1] -0.011 | [2] -0.029 | [3] 0.036 | [4] -0.054 | Nexturastat A -0.002 | vemurafenib 0.081 | [5] 0.073 | [6] 0.016 | givinostat 0 | barasertib 0.132

MAN2B2 (UniProt Q9Y2E5)
inactive: [1] 0.017 | [2] 0.049 | [3] 0.033 | [4] -0.056 | Nexturastat A -0.062 | vemurafenib -0.105 | [5] -0.17 | [6] 0.139 | givinostat 0.014 | barasertib 0.041

MAGOHB (UniProt Q96A72)
inactive: [1] -0.002 | [2] -0.062 | [3] 0.008 | [4] 0.067 | Nexturastat A -0.026 | vemurafenib 0.037 | [5] 0.04 | [6] -0.069 | givinostat 0.003 | barasertib 0.007

INPP1 (UniProt P49441)
inactive: [1] 0.039 | [2] 0.016 | [3] 0.054 | [4] 0.052 | Nexturastat A 0.061 | vemurafenib 0.031 | [5] -0.071 | [6] 0.079 | givinostat -0.032 | barasertib -0.03

ILKAP (UniProt Q9H0C8)
Chain of UniProt Q9H0C8 (Q9H0C8 whole entry, looked up): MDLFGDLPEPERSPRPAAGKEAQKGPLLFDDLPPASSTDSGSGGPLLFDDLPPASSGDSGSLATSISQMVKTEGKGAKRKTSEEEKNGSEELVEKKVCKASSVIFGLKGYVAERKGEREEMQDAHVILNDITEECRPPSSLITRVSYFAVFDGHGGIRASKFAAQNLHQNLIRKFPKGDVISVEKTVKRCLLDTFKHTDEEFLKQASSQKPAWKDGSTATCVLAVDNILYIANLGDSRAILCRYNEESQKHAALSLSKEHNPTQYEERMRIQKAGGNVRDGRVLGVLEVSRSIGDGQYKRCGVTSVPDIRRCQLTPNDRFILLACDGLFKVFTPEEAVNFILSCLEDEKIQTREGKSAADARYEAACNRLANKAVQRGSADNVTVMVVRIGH
inactive: [1] -0.026 | [2] -0.117 | [3] 0.072 | [4] 0.168 | Nexturastat A 0 | vemurafenib 0.08 | [5] 0.082 | [6] 0.063 | givinostat 0.071 | barasertib 0.07

KIF21A isoform 4 (UniProt Q7Z4S6)
inactive: [1] 0.051 | [2] -0.067 | [3] -0.003 | [4] -0.043 | Nexturastat A 0.106 | vemurafenib -0.045 | [5] 0.014 | [6] -0.025 | givinostat 0.069 | barasertib 0.104

KNTC1 (UniProt P50748)
inactive: [1] -0.027 | [2] -0.003 | [3] -0.021 | [4] 0.026 | Nexturastat A 0.034 | vemurafenib 0.042 | [5] 0.036 | [6] 0.092 | givinostat 0.082 | barasertib 0.035

KSR1 (UniProt Q8IVT5)
inactive: [1] 0.231 | [2] -0.007 | [3] 0.112 | [4] -0.028 | Nexturastat A 0.001 | vemurafenib 0.046 | [5] 0.218 | [6] -0.132 | givinostat 0.106 | barasertib 0.013

MAST4 (UniProt O15021)
inactive: [1] 0.003 | [2] -0.246 | [3] 0.061 | [4] 0.044 | Nexturastat A -0.08 | vemurafenib 0.021 | [5] 0.055 | [6] 0.072 | givinostat -0.024 | barasertib 0.028

MAD2L1 (UniProt Q13257)
Chain of UniProt Q13257 (Q13257 whole entry, looked up): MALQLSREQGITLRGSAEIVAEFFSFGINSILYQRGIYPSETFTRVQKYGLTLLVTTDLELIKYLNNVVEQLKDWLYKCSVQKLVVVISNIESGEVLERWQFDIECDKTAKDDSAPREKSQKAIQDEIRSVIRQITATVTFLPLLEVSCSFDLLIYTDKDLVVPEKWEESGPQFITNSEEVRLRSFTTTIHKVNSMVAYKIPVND
inactive: [1] 0.019 | [2] -0.035 | [3] -0.003 | [4] 0.031 | Nexturastat A -0.103 | vemurafenib 0.028 | [5] 0.031 | [6] -0.129 | givinostat 0.02 | barasertib 0.018

MAP4 (UniProt E7EVA0)
inactive: [1] 0 | [2] 0.008 | [3] -0.03 | [4] -0.061 | Nexturastat A 0.161 | vemurafenib -0.046 | [5] -0.002 | [6] 0.024 | givinostat 0.091 | barasertib 0.061

MAP4K4 isoform 3 (UniProt O95819)
Chain of UniProt O95819 (O95819 whole entry, looked up): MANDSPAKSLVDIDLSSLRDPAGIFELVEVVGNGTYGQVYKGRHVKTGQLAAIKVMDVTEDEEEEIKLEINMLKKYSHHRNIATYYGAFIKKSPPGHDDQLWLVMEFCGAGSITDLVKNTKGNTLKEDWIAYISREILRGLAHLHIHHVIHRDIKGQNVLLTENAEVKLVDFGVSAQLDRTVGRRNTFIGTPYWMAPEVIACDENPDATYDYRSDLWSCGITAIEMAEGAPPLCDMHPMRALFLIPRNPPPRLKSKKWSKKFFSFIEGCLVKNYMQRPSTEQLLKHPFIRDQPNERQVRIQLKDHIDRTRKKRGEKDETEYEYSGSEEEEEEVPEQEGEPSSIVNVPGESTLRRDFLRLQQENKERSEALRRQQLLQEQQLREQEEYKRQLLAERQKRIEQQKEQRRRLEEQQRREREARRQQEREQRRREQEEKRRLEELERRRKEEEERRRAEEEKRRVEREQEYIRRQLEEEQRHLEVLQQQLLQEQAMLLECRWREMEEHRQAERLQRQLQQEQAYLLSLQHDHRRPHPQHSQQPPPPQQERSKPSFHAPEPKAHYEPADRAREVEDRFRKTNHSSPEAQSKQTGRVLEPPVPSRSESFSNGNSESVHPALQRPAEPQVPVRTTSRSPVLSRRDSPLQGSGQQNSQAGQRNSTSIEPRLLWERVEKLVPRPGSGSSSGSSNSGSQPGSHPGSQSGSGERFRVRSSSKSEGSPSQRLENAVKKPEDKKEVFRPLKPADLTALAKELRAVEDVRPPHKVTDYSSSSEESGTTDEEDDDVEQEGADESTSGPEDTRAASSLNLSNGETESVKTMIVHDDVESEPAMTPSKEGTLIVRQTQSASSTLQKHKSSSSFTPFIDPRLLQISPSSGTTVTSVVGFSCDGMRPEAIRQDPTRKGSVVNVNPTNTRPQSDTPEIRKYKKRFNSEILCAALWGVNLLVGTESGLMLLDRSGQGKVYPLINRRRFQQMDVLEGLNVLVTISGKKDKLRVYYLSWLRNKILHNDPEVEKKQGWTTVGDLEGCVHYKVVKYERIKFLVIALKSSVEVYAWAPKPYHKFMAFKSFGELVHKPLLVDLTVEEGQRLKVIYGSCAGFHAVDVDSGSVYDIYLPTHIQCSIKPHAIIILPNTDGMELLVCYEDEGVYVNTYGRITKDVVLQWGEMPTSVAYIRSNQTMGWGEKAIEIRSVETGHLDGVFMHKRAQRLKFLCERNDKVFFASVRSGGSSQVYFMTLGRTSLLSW
inactive: [1] -0.166 | [2] 0.013 | [3] 0.022 | [4] 0.012 | Nexturastat A 0.033 | vemurafenib -0.007 | [5] 0.028 | [6] -0.02 | givinostat 0.017 | barasertib -0.012

MAGEA9 (UniProt P43362)
inactive: [1] -0.033 | [2] 0.05 | [3] -0.005 | [4] -0.087 | Nexturastat A 0.005 | vemurafenib -0.031 | [5] 0.072 | [6] 0.054 | givinostat 0.066 | barasertib 0.036

— the supplement of paper PMC10849652
